In PubChem BioAssay (NCATS):
“And” between values parts separate entries of the source, which are not always exact repeats. Equal entries are not always repeated. For part of these data: Measured potencies and affinities stand elsewhere. The source made the active and inactive calls.

Legend:
[1] = Ebola virus entry assay, blue channel fluorescence
[2] = Ebola virus entry assay, green fluorescence channel
[3] = Ebola virus entry assay, ratio channel readout
[4] = Ebola virus entry assay, blue channel fluorescence; remark: listed apart in the source
[5] = qHTS profiling of the MIPE4 collection as inhibitors of Plasmodium falciparum (DD2) proliferation (Rep 2) (AID 743346; call rule not given here); conditions: P. falciparum Dd2 in erythrocytes, SYBR Green DNA, 72 h; at 28.5 µM (top of the series) unless noted
Outline: (§1)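 Erythrocytes infected with P. falciparum (0.3% parasitemia, 2.5% hematocrit) incubated with compounds 72 h at 37 C, 5% CO2. Lysis with saponin/Triton buffer containing SYBR Green I, overnight at room temperature in the dark; DNA fluorescence (485/535 nm) normalised to 0.29 uM artemisinin and DMSO.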

[6] = qHTS profiling of the MIPE4 collection as inhibitors of Plasmodium falciparum (HB3) proliferation (AID 743347; call rule not given here;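 note: plate controls were DMSO vehicle wells for no effect and artemisinin wells for full effect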); conditions: P. falciparum HB3 in erythrocytes, SYBR Green DNA, 72 h; at 28.5 µM (top of the series) unless noted
Outline: as §1

[7] = qHTS profiling of the MIPE4 collection as inhibitors of Plasmodium falciparum (3D7) proliferation (AID 743344; call rule not given here;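 note: scaled between DMSO vehicle wells and 0.29 µM artemisinin as full inhibition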); conditions: P. falciparum 3D7 in erythrocytes, SYBR Green DNA fluorescence, 72 h; at 28.5 µM (top of the series) unless noted
Outline: as §1

[8] = qHTS profiling of the MIPE4 collection as inhibitors of Plasmodium falciparum (DD2) proliferation (AID 743345; call rule not given here); conditions: P. falciparum Dd2 in erythrocytes, SYBR Green DNA, 72 h; at 28.5 µM (top of the series) unless noted
Outline: as §1

[9] = qHTS profiling for inhibitors of Plasmodium falciparum (DD2) proliferation (AID 743323; call rule not given here); conditions: lower = more inhibition; at 28.7 µM (top of the series)
Outline: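 SYBR Green fluorescence (ex 485, em 535 nm) of lysed cultures gives parasite DNA content; wells normalized to artemisinin (0.29 uM) and DMSO controls. Infected red cells: 0.3% parasitemia, 2.5% hematocrit, 72 h, 37 C.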

CN1C(CSCC(F)(F)F)Nc2cc(Cl)c(S(N)(=O)=O)cc2S1(=O)=O (stereo unspecified)
outcome [1]: inactive | outcome [2]: inactive | outcome [3]: inactive | outcome [4]: inactive

NC(=O)c1cnccn1
outcome [1]: inactive | outcome [2]: inactive | outcome [3]: inactive | outcome [4]: inactive

Cc1onc(-c2ccccc2)c1C(=O)N[C@@H]1C(=O)N2[C@@H](C(=O)O)C(C)(C)S[C@@H]12
parasite growth, % of control (lower = inhibition) [5]: 92.1% | growth, % of control [6]: 82.7% | outcome [1]: inactive | outcome [2]: inactive

O=C1[O][Bi][O]c2ccccc21
outcome [1]: inactive | outcome [3]: inactive

O=c1[nH]c(=O)n([C@H]2C[C@H](O)[C@@H](CO)O2)cc1F
outcome [2]: inactive | outcome [4]: inactive

CC(O)(P(=O)(O)O)P(=O)(O)O
outcome [1]: inactive | outcome [2]: inactive | outcome [4]: inactive

CCOC(=O)[C@H](CCc1ccccc1)N[C@@H](C)C(=O)N1[C@H](C(=O)O)C[C@H]2CCCC[C@@H]21
outcome [2]: inactive | outcome [3]: inactive

Nc1nc(/C(=C/CC(=O)O)C(=O)N[C@@H]2C(=O)N3C(C(=O)O)=CCS[C@H]23)cs1
outcome [2]: inactive | outcome [3]: inactive

C[C@]12CC[C@@H]3c4ccc(OC(=O)N(CCCl)CCCl)cc4CC[C@H]3[C@@H]1CC[C@@H]2OP(=O)(O)O
parasite growth, % of DMSO control [7]: 86.9% | parasite growth remaining, % of DMSO control (lower = more inhibition) [8]: 97.1% | parasite growth, % of control (lower = inhibition) [5]: 86.3% | growth, % of control [6]: 47.6% | outcome [1]: inactive | outcome [2]: inactive | outcome [3]: inactive

NS(=O)(=O)c1cc2c(cc1C(F)(F)F)NC(Cc1ccccc1)NS2(=O)=O (stereo unspecified)
outcome [1]: inactive | outcome [2]: inactive | outcome [3]: inactive | outcome [4]: inactive

Nc1ccn([C@@H]2CS[C@H](CO)O2)c(=O)n1
outcome [2]: inactive | outcome [3]: inactive

CCOC(=O)C1=C[C@@H](OC(CC)CC)[C@H](NC(C)=O)[C@@H](N)C1
parasite growth, % of DMSO control [7]: 91.3% | parasite growth remaining, % of DMSO control (lower = more inhibition) [8]: 97.7% | parasite growth, % of control (lower = inhibition) [5]: 101% | growth, % of control [6]: 98.6% | outcome [1]: inactive | outcome [2]: inactive | outcome [3]: inactive

C[C@H](CS)C(=O)N1CCC[C@H]1C(=O)O
outcome [1]: inactive | outcome [3]: inactive | outcome [4]: inactive

C=CCN1C[C@H](C(=O)N(CCCN(C)C)C(=O)NCC)C[C@@H]2c3cccc4[nH]cc(c34)C[C@H]21
outcome [1]: inactive | outcome [2]: inactive | outcome [3]: inactive | outcome [4]: inactive

Clc1ccc2nsnc2c1NC1=NCCN1
outcome [1]: inactive | outcome [2]: inactive | outcome [3]: inactive | outcome [4]: inactive

C=C[C@H]1CN2CC[C@H]1C[C@H]2[C@H](O)c1ccnc2ccc(OC)cc12
outcome [1]: inactive | outcome [2]: inactive | outcome [3]: inactive | AC50 [4]: 25.1 µM (active)

O=P1(N(CCCl)CCCl)NCCCO1 (stereo unspecified)
activity, percent of control [9]: 108% and 125% | parasite growth, % of DMSO control [7]: 42.1% | parasite growth remaining, % of DMSO control (lower = more inhibition) [8]: 54.1% | parasite growth, % of control (lower = inhibition) [5]: 39.6% | growth, % of control [6]: 65.9% | outcome [1]: inactive | outcome [2]: inactive | outcome [4]: inactive
